# Reference: the supplement of paper PMC8728848
# The entries come from a sample that favours the strongest signals as a whole.
# B1: Galatrox (Botrops atrox), P0DM53 (protein)
# chain: NNCPQDWLPMNGLCYKIFDELKAWKDAEMFCRKYKPGCHLASIILYGESPEWAEGHSEVWLGLWDKKKDFSWEWTDR
# What was measured:
# Assay in all cases: glycan array binding signal (z-score within array); higher = stronger binding
# Conditions in all cases: glycan notation: IUPAC condensed, linker removed
# [1] = molecular target: Fuc(a1-2)Gal(b1-3)GlcNAc(b1-3)[Fuc(a1-3)[Gal(b1-4)]GlcNAc(b1-6)]Gal(b1-4)Glc
# Method in brief: (§1)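 Negative Z-scores can be read as non-binding. The Z-score is calculated within each array and then averaged across arrays of one protein sequence at different concentrations or buffers and across linkers. Arrays, 3228 in all, were curated from the Consortium for Functional Glycomics database and kept only where the protein sequence was available.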
# [2] = molecular target: Fuc(a1-2)Gal(b1-4)GlcNAc(b1-3)GalNAc
# Method in brief: as §1
# [3] = molecular target: Fuc(a1-2)Gal(b1-4)[Fuc(a1-3)]GlcNAc
# Method in brief: as §1
# [4] = molecular target: Fuc(a1-2)Gal(b1-4)[Fuc(a1-3)]GlcNAc(b1-2)Man(a1-3)[Fuc(a1-2)Gal(b1-4)[Fuc(a1-3)]GlcNAc(b1-2)Man(a1-6)]Man(b1-4)GlcNAc(b1-4)GlcNAc
# Method in brief: as §1
# [5] = molecular target: Fuc(a1-2)[GalNAc(a1-3)]Gal
# Method in brief: as §1
# Gal(a1-3)Gal(b1-4)GlcNAc = molecular target: Gal(a1-3)Gal(b1-4)GlcNAc
# Method in brief: as §1
# Gal(a1-6)Glc = molecular target: Gal(a1-6)Glc
# Method in brief: as §1
# Gal(b1-3)Gal(b1-4)GlcNAc = molecular target: Gal(b1-3)Gal(b1-4)GlcNAc
# Method in brief: as §1
# [6] = molecular target: Gal(b1-3)GlcNAc(b1-3)Gal(b1-4)Glc
# Method in brief: as §1
# [7] = molecular target: Gal(b1-3)[Fuc(a1-4)]GlcNAc(b1-2)Man(a1-3)[Gal(b1-3)[Fuc(a1-4)]GlcNAc(b1-2)Man(a1-6)]Man(b1-4)GlcNAc(b1-4)[Fuc(a1-6)]GlcNAc
# Method in brief: as §1
# [8] = molecular target: Gal(b1-3)[GlcNAc(b1-6)]GalNAc
# Method in brief: as §1
# [9] = molecular target: Gal(b1-4)GlcNAc(a1-6)Gal(b1-4)GlcNAc
# Method in brief: as §1
# [10] = molecular target: Gal(b1-4)GlcNAc(b1-2)Man(a1-3)[Gal(b1-4)GlcNAc(b1-2)Man(a1-6)]Man(b1-4)GlcNAc(b1-4)GlcNAc
# Method in brief: as §1
# [11] = molecular target: Gal(b1-4)GlcNAc(b1-2)Man(a1-3)[Man(a1-6)]Man(b1-4)GlcNAc(b1-4)GlcNAc
# Method in brief: as §1
# [12] = molecular target: Gal(b1-4)GlcNAc(b1-2)Man(a1-6)[Man(a1-3)]Man(b1-4)GlcNAc(b1-4)GlcNAc
# Method in brief: as §1
# [13] = molecular target: Gal(b1-4)GlcNAc(b1-2)[Gal(b1-4)GlcNAc(b1-4)]Man(a1-3)[Gal(b1-4)GlcNAc(b1-2)Man(a1-6)]Man(b1-4)GlcNAc(b1-4)GlcNAc
# Method in brief: as §1
# [14] = molecular target: Gal(b1-4)GlcNAc(b1-3)Gal(b1-4)GlcNAc
# Method in brief: as §1
# [15] = molecular target: Gal(b1-4)GlcNAc(b1-3)Gal(b1-4)GlcNAc(b1-3)Gal(b1-4)GlcNAc
# Method in brief: as §1
# [16] = molecular target: Gal(b1-4)GlcNAc(b1-3)Gal(b1-4)[Fuc(a1-3)]GlcNAc(b1-3)Gal(b1-4)[Fuc(a1-3)]GlcNAc
# Method in brief: as §1
# [17] = molecular target: Gal(b1-4)GlcNAc(b1-3)[Gal(b1-4)GlcNAc(b1-6)]Gal(b1-4)GlcNAc
# Method in brief: as §1
# [18] = molecular target: Gal(b1-4)GlcNAc(b1-6)GalNAc
# Method in brief: as §1
# Gal3S(b1-3)GlcNAc = molecular target: Gal3S(b1-3)GlcNAc
# Method in brief: as §1
# Kdn(a2-6)Gal(b1-4)GlcNAc = molecular target: Kdn(a2-6)Gal(b1-4)GlcNAc
# Method in brief: as §1
# [19] = molecular target: Man(a1-2)Man(a1-3)[Man(a1-2)Man(a1-6)]Man
# Method in brief: as §1
# [20] = molecular target: Man(a1-2)Man(a1-3)[Man(a1-2)Man(a1-6)]Man(a1-6)[Man(a1-2)Man(a1-2)Man(a1-3)]Man
# Method in brief: as §1
# [21] = molecular target: Neu5Ac(a2-3)Gal(b1-3)GlcNAc6S
# Method in brief: as §1
# [22] = molecular target: Neu5Ac(a2-3)Gal(b1-4)[Fuc(a1-3)]GlcNAc(b1-3)Gal(b1-4)GlcNAc
# Method in brief: as §1
# [23] = molecular target: Neu5Ac(a2-3)Gal(b1-4)[Fuc(a1-3)]GlcNAc6S
# Method in brief: as §1
# Neu5Ac(a2-3)GalNAc = molecular target: Neu5Ac(a2-3)GalNAc
# Method in brief: as §1
# [24] = molecular target: Neu5Gc(a2-3)Gal(b1-3)GlcNAc
# Method in brief: as §1
binder,measurement,setting,value
B1,glycan array binding signal (z-score),[1],-0.364
same,glycan array binding signal (z-score),[2],-0.36
same,glycan array binding signal (z-score),[3],-0.364
same,glycan array binding signal (z-score),[4],0.123
same,glycan array binding signal (z-score),[5],-0.357
same,glycan array binding signal (z-score),Gal(a1-3)Gal(b1-4)GlcNAc,-0.137
same,glycan array binding signal (z-score),Gal(a1-6)Glc,-0.37
same,glycan array binding signal (z-score),Gal(b1-3)Gal(b1-4)GlcNAc,3.61
same,glycan array binding signal (z-score),[6],0.413
same,glycan array binding signal (z-score),[7],-0.333
same,glycan array binding signal (z-score),[8],-0.192
same,glycan array binding signal (z-score),[9],3.28
same,glycan array binding signal (z-score),[10],1.27
same,glycan array binding signal (z-score),[11],0.001
same,glycan array binding signal (z-score),[12],1.15
same,glycan array binding signal (z-score),[13],3.31
same,glycan array binding signal (z-score),[14],3.16
same,glycan array binding signal (z-score),[15],3.28
same,glycan array binding signal (z-score),[16],3.31
same,glycan array binding signal (z-score),[17],4.18
same,glycan array binding signal (z-score),[18],2.44
same,glycan array binding signal (z-score),Gal3S(b1-3)GlcNAc,-0.363
same,glycan array binding signal (z-score),Kdn(a2-6)Gal(b1-4)GlcNAc,0.063
same,glycan array binding signal (z-score),[19],-0.378
same,glycan array binding signal (z-score),[20],-0.369
same,glycan array binding signal (z-score),[21],-0.36
same,glycan array binding signal (z-score),[22],2.3
same,glycan array binding signal (z-score),[23],-0.373
same,glycan array binding signal (z-score),Neu5Ac(a2-3)GalNAc,-0.364
same,glycan array binding signal (z-score),[24],-0.368
